Experimental data taken from PubChem BioAssay.
Measured potencies and affinities stand elsewhere. Activity calls are given as the source filed them. Cut-off not given; nearly all actives show IC50 up to about 0.98 µM.

molecular target: Calcium-dependent protein kinase 1 (Plasmodium falciparum (isolate 3D7)) (UniProt P62344); assay: PfCDPK1 kinase inhibitors, biochemical, TCAMS library (AID 1159585); settings: recombinant PfCDPK1, Kinase-Glo ATP depletion luminescence;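 further: inhibitors leave more ATP so luminescence rises with inhibition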
Sequence (P62344 whole entry, looked up): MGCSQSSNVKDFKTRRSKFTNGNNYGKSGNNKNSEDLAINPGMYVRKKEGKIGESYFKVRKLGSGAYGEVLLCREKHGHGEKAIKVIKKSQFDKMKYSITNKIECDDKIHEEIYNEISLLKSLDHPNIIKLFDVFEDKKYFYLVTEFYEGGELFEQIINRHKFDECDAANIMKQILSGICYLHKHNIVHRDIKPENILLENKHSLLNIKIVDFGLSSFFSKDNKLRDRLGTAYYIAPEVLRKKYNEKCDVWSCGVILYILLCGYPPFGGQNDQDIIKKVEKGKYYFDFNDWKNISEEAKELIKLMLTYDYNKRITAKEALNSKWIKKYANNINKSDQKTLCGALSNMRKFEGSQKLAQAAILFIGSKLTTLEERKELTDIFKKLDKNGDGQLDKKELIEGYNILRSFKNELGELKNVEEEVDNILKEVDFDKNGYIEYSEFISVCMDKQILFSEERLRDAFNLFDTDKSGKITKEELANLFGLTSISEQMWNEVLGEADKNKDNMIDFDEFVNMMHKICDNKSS

outcome, inactive:
O=C1COc2ccc3ccccc3c21
Cc1cccc2[nH]c(-c3cccc(-c4cccc(CNCC5CCCO5)c4)c3)nc12 (stereo not given)
CCCCCCN1CCC(CNCc2cccc([N+](=O)[O-])c2)CC1
O=C(NCCc1ccccc1)[C@H](Cc1ccccc1)Nc1ccnc(NCC2CCCCC2)n1
CCOC(=O)c1cn(CC)c2cc(N(C)CCc3ccc(OC)c(OC)c3)c(F)cc2c1=O
O=C(Nc1cccc(CN2CCCN(Cc3cccc(Cl)c3)CC2)c1)c1ccc(-c2ccccc2)cc1
C=CCC(C(=O)Nc1ccnc2ccc(OC)cc12)C1CCN(CCCCCCC)CC1 (stereo not given)
O=C(C=Cc1ccc(Cl)c(Cl)c1)NCCCCCN1CCC(CCNC(=O)c2ccc3c(c2)OCO3)CC1
COc1cc2ncnc(Nc3ccc4nc(Cc5ccccc5)[nH]c4c3)c2cc1OC
COc1ccc(-n2nc(C(=O)NCc3ccccc3OC)c3ccccc3c2=O)cc1
CCc1ccccc1OCCCON1C(N)=NC(N)=NC1(C)C
CC(C)c1cc2c(ccc3nc(N)nc(N)c32)[nH]1
Cc1cc(N2CCCCC2)nc2ccc(NC(=O)c3cncc(Br)c3)cc12
CC1CCN(CCNC(=O)c2ccc3c(=O)n(Cc4ccc(Cl)cc4)c(=S)[nH]c3c2)CC1
CCC[C@@H]([C@@H](CC(C)C)C(=O)N[C@H](C(=O)Nc1nccs1)C(C)(C)SCCNC(=O)OCC)N(O)C=O
COc1ccc(NC(=O)N2CCc3ccc(OCCN(C(C)C)C(C)C)cc32)cc1C(F)(F)F
c1ccc2nc(NCCCCCCCCNc3ccc4ccccc4n3)ccc2c1
O=C(Nc1cccc(-c2cccc(-c3nc4ccc(F)cc4[nH]3)c2)c1)Nc1ccc(F)c(F)c1F
Cc1ccc(C2=NNC3(S2)C(=O)N(C)c2ccccc23)cc1 (stereo not given)
Cc1c(N)ccc2[nH]c(-c3ccc(N)cc3)nc12
Fc1cccc(Nc2nc(NCc3ccc(Cl)c(Cl)c3)nc(Nc3cccc(F)c3)n2)c1
CC1(C)N=C(NC(=O)c2ccc([N+](=O)[O-])cc2)N=C(N)N1OCc1ccc2ccccc2c1
O=[N+]([O-])c1cccc(C=NNc2ccnc3cc(F)ccc23)c1
CC(C)OC(=O)c1ccccc1S(N)(=O)=O
COc1ccc(CC(=O)NC2CCN(c3ccnc4cc(Cl)ccc34)C2)cc1 (stereo not given)
Cc1nc2nc(N)nc(N)c2c(C)c1Cc1ccc(C#N)cc1
COc1ccc(S(=O)(=O)N2CCC3(CC2)OCC(=O)NC3c2ccc(Cl)c(Cl)c2)cc1 (stereo not given)
COC(=O)c1ccc(OCC(C)NCC(O)c2cccc(C(F)(F)F)c2)cc1 (stereo not given)
COc1ccc2nccc([C@@H](O)CN3CCC(NC(=O)/C=C/c4ccc5ccccc5n4)CC3)c2c1
COc1ccc2nccc([C@@H](O)CN3CCC(NCCNc4ccccn4)CC3)c2c1
CS(=O)(=O)c1ccc(CCNCc2ccc(-c3ccc(CN(C(=O)C4CC(=O)c5ccccc54)C4Cc5ccccc5C4)cc3)nc2)cc1 (stereo not given)
Cc1c(C)c2c(c(C)c1O)CC[C@@](C)(C(=O)N1CCC(CCN3CCC(c4c[nH]c5ccccc45)CC3)CC1)O2
Cc1noc(C)c1S(=O)(=O)N(C)Cc1ccc(-c2ccc(Cl)cc2)o1
CCC(C)(CC)C(=O)n1ncc2c3c(N)nc(N)nc3ccc21
Clc1ncccc1-c1nc(NCCC(c2ccccc2)c2ccccc2)no1
CCCCCCN1CCCN(Cc2ccc(C(=O)Nc3cccc(CC)c3)cc2)CC1
Cc1ccc(NC(=S)N2CCCN(CCCCCNC(=O)/C=C/c3ccc(Cl)c(Cl)c3)CC2)cc1Cl
CCOc1cc(C(=O)NCc2cc(Cl)cc(Cl)c2)ccc1-c1nc2ccc(Cl)cc2[nH]1
COc1cc(C(F)(F)F)cc2[nH]c(CNCCCNc3nc4ccccc4[nH]3)cc12
NC1=Nc2ccc(Cl)cc2C1(O)c1ccccc1 (stereo not given)
